Laboratory results as given in PubChem BioAssay (NCATS).
Values without a mark were called inactive. Inconclusive results are not listed. A call without a number means that no potency is given here. Calls of active or inactive are those of the source. Unless noted, calls come from the whole dose curve; as a rule, active = well fitted curve in the direction sought with a large enough effect; inconclusive = small, poorly fitted or top-dose-only effect, or another doubt; inactive = no such curve, though single readings can be large; an effect the other way counts as inactive or inconclusive.

Columns and labels:
[1] = biological target: Cytochrome P450 1A2 (Homo sapiens) (UniProt P05177); test: p450-cyp1a2 (AID 410; calls by dose curve; note: potency is the fitted concentration of half-maximal effect)
Method in brief: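 20nM CYP1A2, 100uM Luciferin-ME (=Km), 100mM KPO4; cpd 10 min RT; +NADPH regen, 60 min RT; stop/detect 20 min; luminescence. Normalized to furafylline 57 uM = full inhibition.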

[2] = biological target: Mitogen-activated protein kinase 10 (Mus musculus) (UniProt Q61831); test: JNK3 AlphaScreen Assay (AID 530; active = well fitted curve in either direction with a large enough effect, not every such curve was filed as active;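 note: kinase came from lysate of stimulated human HepG2 cells; signal reports phosphorylation of biotinylated GST-cJun 1-79 at Ser73 with 10 µM ATP; series mostly up to about 57 µM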)
Method in brief: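 Biotinylated GST-cJun(1-79) served as substrate for JNK3 in HepG2 lysates stimulated with IL-1beta and TNF-alpha. ATP was 10 uM final, pH 7.6. Ser73 phosphorylation was quantified by AlphaScreen (680 nm excitation).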

[3] = biological target: 3',5'-cyclic-AMP phosphodiesterase 4B (Homo sapiens) (UniProt Q07343); test: qHTS Assay for Inhibitors of PDE-IV (AID 607; active = well fitted activation curve with a large enough effect in the main read-out, with a control signal flat, not every such curve was filed as active)
Method in brief: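 Live HEK293 cells with a modified cyclic nucleotide-gated (CNG) channel report intracellular cAMP via membrane-potential dye fluorescence (ex 535/em 590 nm). Endogenous PDE-IV was targeted. Compounds were tested at up to 22.9 uM final; RO 20-1724 100 uM served as control.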

[4] = biological target: Cytochrome P450 2C9 (Homo sapiens) (UniProt P11712); test: qHTS Assay for Inhibitors and Substrates of Cytochrome P450 2C9 (AID 883); note: nearly all actives have a fitted effect of over 60% in size; note: potency is the fitted concentration of half-maximal effect
Method in brief: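 Human CYP2C9 (10nM) hydroxylated Luciferin-H (100uM, at its KM) to luciferin in 25mM KPO4. Compound was preincubated 10 min at 37C, then NADPH regeneration started a 60 min reaction at 37C. Luminescence was read after detection reagent, normalized to 57uM sulphaphenazole.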

[5] = biological target: Cytochrome P450 3A4 (Homo sapiens) (UniProt P08684); test: qHTS Assay for Inhibitors and Substrates of Cytochrome P450 3A4 (AID 884); note: potency is the fitted concentration of half-maximal effect; nearly all actives have a fitted effect of over 50% in size
Method in brief: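 Luminescent readout of luciferin produced by CYP3A4 (20 nM) dealkylation of Luciferin-PPXE, 25 uM (its KM). NADPH-driven reaction ran 60 min at RT after 10 min compound preincubation; data scaled to 57 uM ketoconazole as 100% inhibition.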

[6] = biological target: Cytochrome P450 3A4 (Homo sapiens) (UniProt P08684); test: qHTS Assay for Activators of Cytochrome P450 3A4 (AID 885); note: nearly all actives have a fitted effect of over 65% in size
Method in brief: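 Using 20nM recombinant human CYP3A4 in potassium phosphate (200mM), substrate Luciferin-PPXE at 25uM, luminescent luciferin detection followed a 60-min RT NADPH reaction; data scaled to 57 uM ketoconazole.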

[7] = biological target: Cytochrome P450 2C19 (Homo sapiens) (UniProt P33261); test: qHTS Assay for Inhibitors and Substrates of Cytochrome P450 2C19 (AID 899); note: potency is the fitted concentration of half-maximal effect; nearly all actives have a fitted effect of over 60% in size
Method in brief: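 Human CYP2C19 (5nM) with Luciferin-H EGE at 10uM (its KM) in 50mM KPO4 was preincubated with compound for 10 min at 37C. NADPH regeneration started a 60 min 37C reaction. Luciferin was read by luminescence, normalized to 57uM ketoconazole.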

[8] = biological target: Cytochrome P450 2D6 (Homo sapiens) (UniProt P10635); test: qHTS Assay for Inhibitors and Substrates of Cytochrome P450 2D6 (AID 891); note: potency is the fitted concentration of half-maximal effect; nearly all actives have a fitted effect of over 60% in size
Method in brief: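 Luminescent read-out of luciferin formed by 5 nM human CYP2D6 demethylating 30 uM Luciferin-ME EGE (Km level) over 60 min at room temperature after NADPH regeneration addition. Data normalized to full inhibition by 1.43 uM quinidine.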

Chain of Cytochrome P450 2C19 (Homo sapiens) (P33261 whole entry, looked up): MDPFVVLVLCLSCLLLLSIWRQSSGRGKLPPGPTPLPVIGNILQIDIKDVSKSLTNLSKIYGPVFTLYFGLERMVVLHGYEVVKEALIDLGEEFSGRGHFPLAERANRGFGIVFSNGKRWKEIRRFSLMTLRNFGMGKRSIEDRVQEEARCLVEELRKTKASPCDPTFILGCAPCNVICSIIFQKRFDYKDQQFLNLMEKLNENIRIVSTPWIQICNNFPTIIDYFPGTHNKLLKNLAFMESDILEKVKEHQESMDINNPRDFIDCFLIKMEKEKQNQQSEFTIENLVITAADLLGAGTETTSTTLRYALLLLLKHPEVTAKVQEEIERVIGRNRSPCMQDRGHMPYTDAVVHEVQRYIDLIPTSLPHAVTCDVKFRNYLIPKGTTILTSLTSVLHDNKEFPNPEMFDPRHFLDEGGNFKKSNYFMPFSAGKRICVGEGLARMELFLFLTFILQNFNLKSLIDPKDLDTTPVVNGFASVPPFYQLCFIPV
Chain of Cytochrome P450 1A2 (Homo sapiens) (P05177 whole entry, looked up): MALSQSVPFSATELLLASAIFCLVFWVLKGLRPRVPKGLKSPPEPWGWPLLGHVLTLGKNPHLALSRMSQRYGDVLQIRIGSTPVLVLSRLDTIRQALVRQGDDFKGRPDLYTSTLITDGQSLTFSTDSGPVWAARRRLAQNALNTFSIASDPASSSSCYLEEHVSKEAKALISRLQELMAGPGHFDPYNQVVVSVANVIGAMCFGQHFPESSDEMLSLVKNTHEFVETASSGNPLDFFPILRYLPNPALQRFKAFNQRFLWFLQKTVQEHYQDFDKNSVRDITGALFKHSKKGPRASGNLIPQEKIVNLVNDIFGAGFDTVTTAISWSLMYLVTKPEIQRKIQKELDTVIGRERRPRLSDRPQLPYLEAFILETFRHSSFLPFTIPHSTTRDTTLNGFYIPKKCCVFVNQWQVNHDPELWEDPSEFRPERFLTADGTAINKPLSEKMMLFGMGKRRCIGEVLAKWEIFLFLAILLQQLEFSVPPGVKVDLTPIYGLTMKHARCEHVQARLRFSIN
Chain of Cytochrome P450 3A4 (Homo sapiens) (P08684 whole entry, looked up): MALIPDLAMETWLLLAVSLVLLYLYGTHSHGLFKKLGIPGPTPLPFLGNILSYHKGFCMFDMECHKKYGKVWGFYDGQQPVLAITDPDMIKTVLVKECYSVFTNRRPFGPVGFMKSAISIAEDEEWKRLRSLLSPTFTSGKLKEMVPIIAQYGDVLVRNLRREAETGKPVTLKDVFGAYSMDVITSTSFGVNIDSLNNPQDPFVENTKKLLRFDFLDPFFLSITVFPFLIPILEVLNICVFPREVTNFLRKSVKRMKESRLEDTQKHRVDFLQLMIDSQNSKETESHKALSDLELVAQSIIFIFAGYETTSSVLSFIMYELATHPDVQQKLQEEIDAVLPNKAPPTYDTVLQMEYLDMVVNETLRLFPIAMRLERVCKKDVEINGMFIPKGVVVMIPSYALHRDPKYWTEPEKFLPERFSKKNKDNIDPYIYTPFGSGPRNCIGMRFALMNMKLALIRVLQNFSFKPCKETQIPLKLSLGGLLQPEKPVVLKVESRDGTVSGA
Chain of 3',5'-cyclic-AMP phosphodiesterase 4B (Homo sapiens) (Q07343 whole entry, looked up): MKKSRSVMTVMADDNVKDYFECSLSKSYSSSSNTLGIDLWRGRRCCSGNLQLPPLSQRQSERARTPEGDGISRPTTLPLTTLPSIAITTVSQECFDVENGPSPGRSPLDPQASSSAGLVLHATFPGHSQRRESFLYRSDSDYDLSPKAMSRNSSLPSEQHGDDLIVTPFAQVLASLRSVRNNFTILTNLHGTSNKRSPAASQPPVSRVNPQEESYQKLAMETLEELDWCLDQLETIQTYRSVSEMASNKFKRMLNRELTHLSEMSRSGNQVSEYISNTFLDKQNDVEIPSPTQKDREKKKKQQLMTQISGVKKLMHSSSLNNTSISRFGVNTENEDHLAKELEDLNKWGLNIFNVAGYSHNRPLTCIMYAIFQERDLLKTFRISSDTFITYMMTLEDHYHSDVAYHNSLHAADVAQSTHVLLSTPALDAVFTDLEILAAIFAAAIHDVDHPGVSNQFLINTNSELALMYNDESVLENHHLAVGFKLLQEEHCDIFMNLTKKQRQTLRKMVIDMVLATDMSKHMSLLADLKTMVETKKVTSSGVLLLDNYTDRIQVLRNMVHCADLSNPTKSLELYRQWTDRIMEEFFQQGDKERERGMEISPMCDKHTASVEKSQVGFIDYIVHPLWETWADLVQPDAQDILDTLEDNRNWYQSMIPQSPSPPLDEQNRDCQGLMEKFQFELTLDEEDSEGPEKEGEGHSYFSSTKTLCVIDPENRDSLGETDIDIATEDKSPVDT
Chain of Cytochrome P450 2C9 (Homo sapiens) (P11712 whole entry, looked up): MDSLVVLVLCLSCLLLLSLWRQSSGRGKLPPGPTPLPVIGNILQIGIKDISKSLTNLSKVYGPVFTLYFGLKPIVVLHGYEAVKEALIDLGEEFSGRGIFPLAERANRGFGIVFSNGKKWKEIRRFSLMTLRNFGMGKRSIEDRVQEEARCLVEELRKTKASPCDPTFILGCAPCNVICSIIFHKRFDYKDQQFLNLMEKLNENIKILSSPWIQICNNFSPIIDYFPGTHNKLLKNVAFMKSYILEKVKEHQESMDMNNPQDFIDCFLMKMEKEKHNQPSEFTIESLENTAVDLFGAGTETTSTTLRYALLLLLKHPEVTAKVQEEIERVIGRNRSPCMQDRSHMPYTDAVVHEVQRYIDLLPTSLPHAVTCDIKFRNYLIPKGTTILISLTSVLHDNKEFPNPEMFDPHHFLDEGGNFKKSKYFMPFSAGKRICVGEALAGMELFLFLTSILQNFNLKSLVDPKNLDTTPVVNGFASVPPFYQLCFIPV
Chain of Cytochrome P450 2D6 (Homo sapiens) (P10635 whole entry, looked up): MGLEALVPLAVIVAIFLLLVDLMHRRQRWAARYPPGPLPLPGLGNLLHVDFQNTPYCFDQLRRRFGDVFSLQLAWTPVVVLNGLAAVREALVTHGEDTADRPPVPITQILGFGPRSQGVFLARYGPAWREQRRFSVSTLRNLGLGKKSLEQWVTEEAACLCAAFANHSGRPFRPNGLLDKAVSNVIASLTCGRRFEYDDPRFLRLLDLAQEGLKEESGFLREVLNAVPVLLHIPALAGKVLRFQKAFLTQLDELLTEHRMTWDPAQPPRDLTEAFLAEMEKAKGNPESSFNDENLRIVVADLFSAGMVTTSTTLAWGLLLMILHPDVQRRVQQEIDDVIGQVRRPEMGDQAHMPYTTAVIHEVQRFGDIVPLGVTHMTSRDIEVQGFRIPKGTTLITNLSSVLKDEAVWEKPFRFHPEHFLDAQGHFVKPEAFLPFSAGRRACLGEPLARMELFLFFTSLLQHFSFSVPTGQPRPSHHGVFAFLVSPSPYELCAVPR

| Compound | Potency [1] | Potency [2] | Potency [3] | Potency [4] | Potency [5] | Potency [6] | Potency [7] | Potency [8] |
| --- | --- | --- | --- | --- | --- | --- | --- | --- |
| COC(=O)[C@@]1(Cc2ccc(OC)cc2)[C@H]2c3cc(C(=O)N(C)C)[nH]c3C[C@H]2CN1C(=O)c1ccccc1 | 20 µM (active) | inactive | inactive | 3.98 µM (active) | 1.58 µM (active) | inactive | 5.01 µM (active) |  |
| O=C(NCCc1c[nH]c2ccccc12)[C@@H]1C[C@H]1[C@@H](NP(=O)(c1ccccc1)c1ccccc1)c1ccccc1 | 15.8 µM (active) | inactive | inactive | 0.251 µM (active) |  | inactive | 6.31 µM (active) |  |
| COC(=O)[C@@]1(Cc2ccc(F)cc2)[C@H]2c3cc(C(=O)N4CCCC4)n(Cc4ccc(C)o4)c3C[C@H]2CN1C(=O)c1ccccc1 | 10 µM (active) | inactive | inactive | 3.98 µM (active) |  | inactive | 5.01 µM (active) |  |
| C[C@@H](C(=O)Nc1ccc2ccccc2c1)[C@@H]1C[C@@]1(C)[C@@H](NS(=O)(=O)c1ccc2ccccc2c1)c1ccccc1 | 10 µM (active) | inactive | inactive | inactive |  | inactive |  |  |
| C[C@@H](C(=O)NCCc1c[nH]c2ccccc12)[C@H]1C[C@]1(C)[C@H](NC(=O)OCc1ccccc1)c1ccccc1 | 15.8 µM (active) | inactive | inactive | 0.631 µM (active) |  | inactive | 2.51 µM (active) | 2 µM (active) |
| COC(=O)[C@@]1(Cc2ccc(F)cc2)[C@H]2c3cc(C(=O)N4CCCC4)n(Cc4ccccn4)c3C[C@H]2CN1C(=O)c1ccccc1 | 20 µM (active) | inactive | inactive | 2 µM (active) |  | inactive |  |  |
| Cc1cc(C(=O)N[C@@H](c2ccccc2)[C@]2(C)C[C@H]2[C@@H](C)C(=O)Nc2ccc3ccccc3c2)n(C)n1 | 12.6 µM (active) | inactive | inactive | 3.98 µM (active) | 0.794 µM (active) | inactive |  |  |
| O=C(NCCc1c[nH]c2ccccc12)[C@H]1C[C@@H]1[C@H](NP(=O)(c1ccccc1)c1ccccc1)c1ccccc1 | 12.6 µM (active) | inactive | inactive | 2 µM (active) | 1.58 µM (active) | inactive | 1.26 µM (active) |  |
| COC(=O)[C@@]1(Cc2ccc(F)cc2)[C@H]2c3cc(C(=O)N4CCCC4)n(CCN4CNCC4=O)c3C[C@H]2CN1C(=O)c1ccccc1 | 15.8 µM (active) | inactive | inactive | 7.94 µM (active) | 2 µM (active) | inactive |  |  |
| COC(=O)[C@@]1(Cc2ccc(OC)cc2)[C@H]2c3cc(C(=O)N4CCCC4)n(Cc4cc(F)cc5c4OCOC5)c3C[C@H]2CN1C(=O)c1ccccc1 | inactive | inactive | inactive | 6.31 µM (active) | 2.51 µM (active) | inactive | 7.94 µM (active) |  |
| CC(=O)N[C@@H](c1ccccc1)[C@]1(C)C[C@H]1[C@@H](C)C(=O)Nc1ccc2ccccc2c1 | 12.6 µM (active) | inactive | inactive | 6.31 µM (active) | 7.94 µM (active) | inactive | 0.398 µM (active) |  |
| COC(=O)[C@@]1(Cc2ccccc2)[C@H]2c3cc(C(=O)N4CCCC4)n(Cc4cccc5ccccc45)c3C[C@H]2CN1C(=O)c1ccccc1 | 15.8 µM (active) | inactive | inactive | 0.251 µM (active) | 1.58 µM (active) | inactive |  |  |
| COC(=O)[C@@]1(Cc2ccccc2)[C@H]2c3cc(C(=O)N(C)C)n(Cc4ccsc4Br)c3C[C@H]2CN1C(=O)c1ccccc1 | inactive | inactive | inactive | 3.98 µM (active) | 1.58 µM (active) | inactive | 2 µM (active) |  |
| COC(=O)[C@@]1(Cc2ccc(F)cc2)[C@H]2c3cc(C(=O)N4CCCC4)n(Cc4ccccc4)c3C[C@H]2CN1C(=O)c1ccccc1 | 20 µM (active) | inactive | inactive | 3.98 µM (active) |  | inactive |  |  |
| CCCCCC1=C2CNC(CC(C)C)(C(=O)OC)C=C2C(C)C1=O (centres undefined) | 25.1 µM (active) | inactive | inactive | 3.16 µM (active) |  | inactive |  |  |
| O=C(Nc1ccc2ccccc2c1)[C@H]1C[C@@H]1[C@H](NP(=O)(c1ccccc1)c1ccccc1)c1ccccc1 | 10 µM (active) | inactive | inactive | 3.16 µM (active) | 2.51 µM (active) | inactive | 3.16 µM (active) |  |
| CCCc1cc2c(n1Cc1ccc(OC)cc1)C(C)C1CN(C(=O)c3ccccc3)C(C)(C(=O)OC)C21 (centres undefined) | 15.8 µM (active) | inactive | inactive |  | 3.16 µM (active) | inactive |  |  |
| COC(=O)[C@H]1C[C@@H]1[C@H](NC(=O)c1cc(C)nn1C)c1ccccc1 | 20 µM (active) | inactive | inactive |  | 6.31 µM (active) | inactive |  |  |
